Data from PubChem BioAssay.
For some assays here: Entries with a potency or affinity are not part of this list. Active and inactive are the calls of the source. Unless noted, the limit is not given here; nearly all actives have IC50 up to about 0.98 µM.

Test system: not listed separately
Experiment: inhibition of 3D7 malaria parasite growth – strain 3D7 (AID 2306; call rule not given here;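 also: 0% = DMSO wells and 100% = chloroquine plus artemisinin control wells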)
Conditions: P. falciparum 3D7 erythrocytic growth, LDH absorbance, 72 h; at 2 µM; active compounds read high

SMILES	growth inhibition
Cc1cccc(NC(=O)NC2CCN(CCCCCNC(=O)/C=C/c3ccc(Cl)c(Cl)c3)CC2)c1	101% (active)
CCOC(=O)c1ccc(N=C2SC(=Cc3cc(Br)ccc3O)C(=O)N2C)cc1	99% (active)
Cc1cc(N(C)C)nc(Nc2ccc(NC(=O)CCc3ccccc3)cc2)n1	100% (active)
O=C(NC1CCCC1)c1ccc(N2CCC(NCc3cccc(C(F)(F)F)c3)CC2)cc1	87% (active)
Cc1cccc2[nH]c(-c3ccc(-c4ccc(NC(=O)Nc5ccc(Cl)c(Cl)c5)cc4)cc3)nc12	101% (active)
CNCCNCc1cccc(-c2cccc(-c3nc4c(C)cccc4[nH]3)c2)c1	98% (active)
NC1=NC2(CCCCC2)N(OCCOc2ccc(Cc3ccccc3)cc2)C(N)=N1	86% (active)
CCCC(C)Nc1nc(C)cc(N[C@@H](CC(C)C)C(=O)Nc2ccc(OC)cc2)n1 (stereo not given in full)	98% (active)
Nc1nccc2ccc(-c3cccc(O)c3)cc12	95% (active)
CN(Cc1cc(C(F)(F)F)cc(C(F)(F)F)c1)C(=O)C(Cc1ccc(F)cc1)C1CCCNC1 (stereo not given)	96% (active)
COc1ccc(-c2c(-c3ccc(OCc4ccccc4)cc3O)n[nH]c2C(F)(F)F)cc1	93% (active)
Cc1nc(C)c(CC(=O)Nc2ccc(-c3cccc(-c4nc5ccc(C(F)(F)F)cc5[nH]4)c3)cc2)s1	86% (active)
CC(Cc1ccc(Cl)cc1)Nc1nc(NC2CCCC2)nc(N2CCC(C#N)(c3ccccc3)CC2)n1 (stereo not given)	99% (active)
O=C(c1cc2ccccc2o1)N1CCc2cc3nccc(N4CCN5CCC[C@H]5C4)c3cc21	99% (active)
COc1cc(NC(=O)Nc2ccc(Br)cc2C(=O)Nc2ccc(Br)cc2)cc(OC)c1OC	99% (active)
COc1ccc2nccc([C@@H](O)CN3CCC(NC/C=C/c4cccnc4)CC3)c2c1	100% (active)
CC(C)(C)C(=O)Nc1ccc(C(=O)Nc2cccc(-c3nc4ccccc4[nH]3)c2)cc1	96% (active)
COc1ccc(Nc2ncc3c(-c4cccc(NC(=O)Cc5ccc(F)cc5)c4)c[nH]c3n2)cc1OC	101% (active)
OCC1CCN(Cc2ccc(-c3ccc(-c4nc5ccc(C(F)(F)F)cc5[nH]4)cc3)cc2)CC1	100% (active)
CN(C)CCOc1cc(NC(=O)Nc2ccc(Cl)cc2C(F)(F)F)ccc1I	96% (active)

SMILES	growth inhibition
NC(N)=NN=CC(=O)Nc1cccc(C(F)(F)F)c1	99% (active)
Cc1cc(Nc2cccc(C(F)(F)F)c2)nc(NCc2ccccc2)n1	102% (active)
COc1ccc2nccc([C@@H](O)CN3CCC(NCc4cc5c(Cl)cccc5[nH]4)CC3)c2c1	101% (active)
Fc1ccc2[nH]c3c(NCCCN4CCOCC4)ncnc3c2c1	98% (active)
Cc1cc(N2CCC(C)CC2)nc2cc(O)ccc12	89% (active)
COc1ccc2nccc([C@@H](O)CN3CCC(NCc4ccc5sc(=O)[nH]c5c4)CC3)c2c1	98% (active)
COc1ccc(S(=O)(=O)N(CC(=O)NN=C(C)c2cccs2)c2cc(C)cc(C)c2)cc1OC	97% (active)
CC(C)CNCc1ccc(-c2ccccc2CNC2CCN(Cc3ccccc3)CC2)cc1	101% (active)
COc1ccc(CCn2c(=N)c(C(=O)NCc3cccnc3)cc3c(=O)n4ccccc4nc32)cc1	98% (active)
Cc1ccccc1C(O)CNc1ccnc(Nc2cccc(C#N)c2)n1 (stereo not given)	94% (active)
COc1ccc(NC(=O)NC2CCN(c3ccnc4cc(Cl)ccc34)CC2)cc1	83% (active)
COc1ccccc1C(=O)Nc1cccc(N2CCC(NCc3ccc(-n4cccn4)cc3)CC2)c1	86% (active)
CC(C)(C)CCN1CCC(NC(=O)c2ccc(-c3cccc(C(F)(F)F)c3)s2)CC1	93% (active)
N#Cc1ccc(-c2nc(CO)c(C(=O)NCCCCN3CCC(c4ccc5c(c4OCC(N)=O)CCCC5)CC3)s2)cc1	92% (active)
O=C(/C=C/c1ccc(Cl)c(Cl)c1)NCCCCCN1CC[C@H](NC(=O)Nc2ccc(Oc3ccccc3)cc2)C1	100% (active)
COCCC[C@H]1C(=O)O[C@H]2CCC[C@@H]21	93% (active)
CN(C)Cc1ccc(-c2cccc(NC(=O)c3ccc(Cl)cc3)c2)cc1	94% (active)
O=C(NCCCCCN1CCC(c2c[nH]c3ccccc23)CC1)Nc1cccc(Cl)c1	86% (active)
Fc1ccc2nc(-c3ccc(-c4ccc(CNCc5ccccc5)cc4)cc3)[nH]c2c1	101% (active)
CN(C)c1ccc(N=C2N=C(Nc3ccc(N(C)C)cc3)c3ccccc32)cc1	93% (active)

Target: Calcium-dependent protein kinase 1 (Plasmodium falciparum (isolate 3D7)) (UniProt P62344)
Sequence (P62344 whole entry, looked up): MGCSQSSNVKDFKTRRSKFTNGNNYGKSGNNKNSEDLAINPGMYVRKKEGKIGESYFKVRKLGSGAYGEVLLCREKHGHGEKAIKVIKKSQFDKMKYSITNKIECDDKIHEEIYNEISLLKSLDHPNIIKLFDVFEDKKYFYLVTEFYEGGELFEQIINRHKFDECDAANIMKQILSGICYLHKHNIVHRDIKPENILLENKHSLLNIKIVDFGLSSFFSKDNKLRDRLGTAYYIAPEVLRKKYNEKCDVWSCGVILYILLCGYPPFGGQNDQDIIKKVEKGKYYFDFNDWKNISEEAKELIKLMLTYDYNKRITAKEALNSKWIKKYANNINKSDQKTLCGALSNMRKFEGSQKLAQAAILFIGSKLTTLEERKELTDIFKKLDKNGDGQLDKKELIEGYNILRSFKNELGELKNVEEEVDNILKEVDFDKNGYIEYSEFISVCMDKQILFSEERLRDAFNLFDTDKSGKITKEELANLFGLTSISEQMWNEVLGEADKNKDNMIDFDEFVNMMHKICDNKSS
Experiment: PfCDPK1 kinase inhibitors, biochemical, TCAMS library (AID 1159585);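 also: inhibitors leave more ATP so luminescence rises with inhibition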
Conditions: recombinant PfCDPK1, Kinase-Glo ATP depletion luminescence

SMILES	outcome
Cc1cccc(NC(=O)NC2CCN(CCCCCNC(=O)/C=C/c3ccc(Cl)c(Cl)c3)CC2)c1	inactive
CCOC(=O)c1ccc(N=C2SC(=Cc3cc(Br)ccc3O)C(=O)N2C)cc1	inactive
Cc1cc(N(C)C)nc(Nc2ccc(NC(=O)CCc3ccccc3)cc2)n1	inactive
O=C(NC1CCCC1)c1ccc(N2CCC(NCc3cccc(C(F)(F)F)c3)CC2)cc1	inactive
Cc1cccc2[nH]c(-c3ccc(-c4ccc(NC(=O)Nc5ccc(Cl)c(Cl)c5)cc4)cc3)nc12	inactive
CNCCNCc1cccc(-c2cccc(-c3nc4c(C)cccc4[nH]3)c2)c1	inactive
NC1=NC2(CCCCC2)N(OCCOc2ccc(Cc3ccccc3)cc2)C(N)=N1	inactive
CCCC(C)Nc1nc(C)cc(N[C@@H](CC(C)C)C(=O)Nc2ccc(OC)cc2)n1 (stereo not given in full)	inactive
Nc1nccc2ccc(-c3cccc(O)c3)cc12	inactive
CN(Cc1cc(C(F)(F)F)cc(C(F)(F)F)c1)C(=O)C(Cc1ccc(F)cc1)C1CCCNC1 (stereo not given)	inactive
COc1ccc(-c2c(-c3ccc(OCc4ccccc4)cc3O)n[nH]c2C(F)(F)F)cc1	inactive
Cc1nc(C)c(CC(=O)Nc2ccc(-c3cccc(-c4nc5ccc(C(F)(F)F)cc5[nH]4)c3)cc2)s1	inactive
CC(Cc1ccc(Cl)cc1)Nc1nc(NC2CCCC2)nc(N2CCC(C#N)(c3ccccc3)CC2)n1 (stereo not given)	inactive
O=C(c1cc2ccccc2o1)N1CCc2cc3nccc(N4CCN5CCC[C@H]5C4)c3cc21	inactive
COc1cc(NC(=O)Nc2ccc(Br)cc2C(=O)Nc2ccc(Br)cc2)cc(OC)c1OC	inactive
COc1ccc2nccc([C@@H](O)CN3CCC(NC/C=C/c4cccnc4)CC3)c2c1	inactive
CC(C)(C)C(=O)Nc1ccc(C(=O)Nc2cccc(-c3nc4ccccc4[nH]3)c2)cc1	inactive
COc1ccc(Nc2ncc3c(-c4cccc(NC(=O)Cc5ccc(F)cc5)c4)c[nH]c3n2)cc1OC	inactive
OCC1CCN(Cc2ccc(-c3ccc(-c4nc5ccc(C(F)(F)F)cc5[nH]4)cc3)cc2)CC1	inactive
CN(C)CCOc1cc(NC(=O)Nc2ccc(Cl)cc2C(F)(F)F)ccc1I	inactive

SMILES	outcome
NC(N)=NN=CC(=O)Nc1cccc(C(F)(F)F)c1	inactive
Cc1cc(Nc2cccc(C(F)(F)F)c2)nc(NCc2ccccc2)n1	inactive
COc1ccc2nccc([C@@H](O)CN3CCC(NCc4cc5c(Cl)cccc5[nH]4)CC3)c2c1	inactive
Fc1ccc2[nH]c3c(NCCCN4CCOCC4)ncnc3c2c1	inactive
Cc1cc(N2CCC(C)CC2)nc2cc(O)ccc12	inactive
COc1ccc2nccc([C@@H](O)CN3CCC(NCc4ccc5sc(=O)[nH]c5c4)CC3)c2c1	inactive
COc1ccc(S(=O)(=O)N(CC(=O)NN=C(C)c2cccs2)c2cc(C)cc(C)c2)cc1OC	inactive
CC(C)CNCc1ccc(-c2ccccc2CNC2CCN(Cc3ccccc3)CC2)cc1	inactive
COc1ccc(CCn2c(=N)c(C(=O)NCc3cccnc3)cc3c(=O)n4ccccc4nc32)cc1	inactive
Cc1ccccc1C(O)CNc1ccnc(Nc2cccc(C#N)c2)n1 (stereo not given)	inactive
COc1ccc(NC(=O)NC2CCN(c3ccnc4cc(Cl)ccc34)CC2)cc1	inactive
COc1ccccc1C(=O)Nc1cccc(N2CCC(NCc3ccc(-n4cccn4)cc3)CC2)c1	inactive
CC(C)(C)CCN1CCC(NC(=O)c2ccc(-c3cccc(C(F)(F)F)c3)s2)CC1	inactive
N#Cc1ccc(-c2nc(CO)c(C(=O)NCCCCN3CCC(c4ccc5c(c4OCC(N)=O)CCCC5)CC3)s2)cc1	inactive
O=C(/C=C/c1ccc(Cl)c(Cl)c1)NCCCCCN1CC[C@H](NC(=O)Nc2ccc(Oc3ccccc3)cc2)C1	inactive
COCCC[C@H]1C(=O)O[C@H]2CCC[C@@H]21	inactive
CN(C)Cc1ccc(-c2cccc(NC(=O)c3ccc(Cl)cc3)c2)cc1	inactive
O=C(NCCCCCN1CCC(c2c[nH]c3ccccc23)CC1)Nc1cccc(Cl)c1	inactive
Fc1ccc2nc(-c3ccc(-c4ccc(CNCc5ccccc5)cc4)cc3)[nH]c2c1	inactive
CN(C)c1ccc(N=C2N=C(Nc3ccc(N(C)C)cc3)c3ccccc32)cc1	inactive
